The structures appear in SMILES notation. Out of some 360,000 compounds screened, about 2,600 (0.72%) were called active.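 How the source made its calls: active means inhibition of the luminescence signal of 40% or more relative to plate controls, in a single-dose primary screen at 18.75 µM; inactive means the rest.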 For the sample, actives were picked, then their nearest neighbours and some compounds at random.

One may read the inhibition as the change of the read-out against control, counted positive when it falls.

The experiment in a line: blockers of HIF-2a driven luciferase – luminescence, 786-0 RCC cells, primary screen (AID 624352). Particulars: 786-0 RCC cells HIF-2a reporter, overnight, at 18.8 µM, stronger effect = higher value.
In the case of `O=C(CCl)Nc1ccc(Sc2ccc(NC(=O)CCl)cc2)cc1`, the inhibition is 58.1% (active).

Turning to `CC[C@@H]1Cc2cc(O)ccc2C2=C1c1ccc(O)cc1C[C@H]2CC`, the inhibition is 45.9% (active).

Turning to `CN1C(=O)[C@H]2[C@@H](/C=C/c3ccccc3)N3C(=O)CN(Cc4ccc(-c5ccccc5)cc4)C(=O)[C@@]3(C)[C@H]2C1=O`, the inhibition is -8.21% (inactive).

With `Cn1c(=O)n(C)c2cc(CNc3ccc(N4CCOCC4)c(C(=O)O)c3)ccc21`, the inhibition is 15.1% (inactive).

As to `Cc1nc(C(F)(F)F)ccc1C(=O)N1CCC1(C)C(=O)NS(=O)(=O)c1ccccc1` (stereo not given), the inhibition was 18.3% (inactive).

Take `Cc1ccc(OCCCC(=O)Nc2ccc3c(c2)OCCO3)cc1`: the inhibition was 1.79% (inactive).

For the molecule `O=C(CC1SC(=Nc2ccccc2)N(Cc2ccccn2)C1=O)Nc1cccc(Cl)c1` (stereo not given), the inhibition is -84.7% (inactive).

`CC=CCn1c(SCCCc2ccccc2)nc2c1c(=O)[nH]c(=O)n2C`: the inhibition was 3.87% (inactive).

Turning to `COc1ccc(-c2nc3ccc(Br)cn3c2Cc2ccc(C)cc2)cc1OC`, the inhibition is -137% (inactive).

On to `CCN1CCN(C(=O)C2(NC(=O)Nc3cccc(F)c3)CCCCC2)CC1`, for which the inhibition is 9.23% (inactive).

For the molecule `Cc1ccccc1C(CC(=O)c1cccs1)C(C#N)C#N` (stereo not given), the inhibition was 59.7% (active).

Take `O=C(CN1C(=O)/C(=C\c2ccc(C(F)(F)F)cc2)Sc2ccccc21)NCc1ccco1`: the inhibition is -23.3% (inactive).

With `Cc1c(Cl)cccc1NC(=O)CCC(=O)N/N=C/c1ccco1`, the inhibition is 6.46% (inactive).

In the case of `CCc1cccc(NC(=O)CCCN2C(=O)C(c3ccccc3)Oc3cccnc32)c1` (stereo not given), the inhibition is 9.51% (inactive).

As for `CC1(C(=O)O)CCN1C(=O)/C=C/c1ccccc1` (stereo not given), the inhibition is 3.94% (inactive).

As for `Cc1c(CCC(=O)N[C@@H](CC(C)C)C(=O)O)c(=O)oc2c(C)c3oc4c(c3cc12)CCCC4`, the inhibition is 31.2% (inactive).

With `O=C(c1ccc2ccccc2n1)N1CCN(c2ccccc2Cl)CC1`, the inhibition was -107% (inactive).

As for `CC(=O)N1c2ccc(S(=O)(=O)N3CCCC(C(=O)Nc4ccc(C)cc4C)C3)cc2CC1C` (stereo not given), the inhibition was 17% (inactive).

Take `O=S1(=O)CCC(NC(=S)SCc2ccccc2Br)C1` (stereo not given): the inhibition was 37.1% (inactive).

`CCCc1cc(-c2n[nH]c(=S)n2CC)c2ccccc2n1`: the inhibition is 25.6% (inactive).

As to `NC(N)=Nc1nc2ccc(Br)cc2c(=O)[nH]1`, the inhibition was -20.2% (inactive).

Consider `CCOc1ccc(S(=O)(=O)N2CCC(C(=O)NCc3ccccn3)CC2)cc1Cl`, for which the inhibition is 19.5% (inactive).

As for `O=C(CN1C(=O)NC2(CCOc3ccccc32)C1=O)NCc1ccc(F)cc1` (stereo not given), the inhibition was 7.05% (inactive).

Consider `CN(C(=O)c1cccc(NC(=O)Cc2cccc(NC(=O)C3CCCN(C(=O)C4CC4)C3)c2)c1)C1CCC1` (stereo not given), for which the inhibition is 11.8% (inactive).

As for `CCOC(=O)c1c(C)[nH]c2c1-c1ccccc1C(=O)C2=O`, the inhibition is 96.1% (active).

Consider `CN1CCN(CCCNC(=O)c2ccc(/C=C3\Oc4ccccc4N(Cc4ccc(Cl)cc4)C3=O)cc2)CC1`, for which the inhibition is 89.4% (active).

In the case of `CC1CCCCN1S(=O)(=O)CCNC(=O)c1ccccc1` (stereo not given), the inhibition was 2.54% (inactive).

`O=C(CCCN1C(=O)/C(=C\c2ccco2)SC1=S)Nc1cccc2ccccc12`: the inhibition was 56.3% (active).

For the molecule `NC1=CC(=O)C(=O)c2cccnc21`, the inhibition was 54.7% (active).

For `O=C(Nc1ccc(OCC(=O)N2CCOCC2)cc1)c1cc(F)c(F)cc1Cl`, the inhibition is -39.3% (inactive).

Regarding `O=C(COC(=O)CN1C(=O)C2CCCCC2C1=O)Nc1ccc(F)c(F)c1F` (stereo not given), the inhibition is 15.9% (inactive).

For the molecule `Cc1ccc(-c2nn(C(C)(C)C)c3ncnc(N)c23)cc1`, the inhibition was 71.5% (active).

With `O=c1c(-c2ccccc2Cl)c[nH]n1-c1ccccc1`, the inhibition is -21.8% (inactive).

As for `CC(C)NC(=O)Nc1cccc2c1O[C@H](CN(C)S(=O)(=O)c1cccs1)[C@@H](C)CN([C@H](C)CO)C2=O`, the inhibition is 12.7% (inactive).

As for `CC(C)Cn1c(N)c(C(=O)COC(=O)C2CCCN2C(=O)c2cccs2)c(=O)n(C)c1=O` (stereo not given), the inhibition is 4.33% (inactive).

With `O=[N+]([O-])/C=C/c1ccc2c(ccn2Cc2ccccc2)c1`, the inhibition is 92.5% (active).

As to `CC1(C)C2CCC13CS(=O)(=O)NC3C2` (stereo not given), the inhibition was 14.9% (inactive).

Take `N#Cc1ccc(OCC(=O)Nc2nc(-c3ccccn3)cs2)cc1`: the inhibition was 21.4% (inactive).

Turning to `COC(=O)Cc1[nH]n(-c2nc3ccccc3s2)c(=O)c1C(C)=Nc1ccc(OC)cc1`, the inhibition was 80.1% (active).

As to `O=C(NC(=S)Nc1ccc(Cl)cc1Cl)C1CC1`, the inhibition is -294% (inactive).

With `Cc1ccnc(NC(=O)CCNS(=O)(=O)c2ccc(C)c(C)c2)c1`, the inhibition was -176% (inactive).

As to `O=C(COC(=O)c1cccc(Cl)c1)NC1CCCCCCC1`, the inhibition was 6.27% (inactive).

For the molecule `COC(=O)c1cc(C(=O)NC(C)C2CC3CCC2C3)cc([N+](=O)[O-])c1` (stereo not given), the inhibition is 18.1% (inactive).

As for `CC(NCC(=O)Nc1ccccc1C(=O)NC1CC1)c1ccccc1Cl` (stereo not given), the inhibition is 3.17% (inactive).

On to `CCCn1c(C)cc(C(=O)COC(=O)c2c(C)nn(-c3ccccc3)c2C)c1C`, for which the inhibition is -28.6% (inactive).

With `COc1ccc(CNC(=O)COC(=O)c2sccc2C)cc1OC`, the inhibition is -10.1% (inactive).

In the case of `Cc1ccsc1C(=O)OCC(=O)c1cc(C)n(CC2CCCO2)c1C` (stereo not given), the inhibition was 64.7% (active).

Take `CCCCN(C(=O)CCNC(=O)NC12CC3CC(CC(C3)C1)C2)c1c(N)n(CCCC)c(=O)[nH]c1=O`: the inhibition was 4.48% (inactive).

In the case of `Oc1c(CN2CCOCC2)ccc(CN2CCOCC2)c1O`, the inhibition was 9.75% (inactive).

With `O=C1C(Cl)=C(Oc2ccccc2)C(=O)c2ccccc21`, the inhibition was 88.1% (active).

For the molecule `COc1ccc(C(CNC(=O)c2ccc(S(=O)(=O)Nc3ccccc3F)cc2)N(C)C)cc1` (stereo not given), the inhibition was 4.08% (inactive).

For the molecule `Nc1nc(Br)c2ccccc2c1-c1ccc(F)cc1`, the inhibition is 5.57% (inactive).

Regarding `Cn1c(=NC(=O)c2ccc3c(c2)OCCO3)sc2cc(S(C)(=O)=O)ccc21`, the inhibition is -28.1% (inactive).

With `O=C(c1ccccc1)C(O)(CN1CCCCC1)c1ccccc1` (stereo not given), the inhibition was 13.3% (inactive).

As for `O=C(O)c1ccc(N=NN2CCOCC2)cc1`, the inhibition is 10.1% (inactive).

On to `O=C(O)c1cccc(N=NN2CCCCCC2)c1`, for which the inhibition is 42.7% (active).

As for `COc1ccc(CNc2c(CO)cnc3c2cnn3C)cc1`, the inhibition is 17.6% (inactive).

For the molecule `CCN(CC)S(=O)(=O)c1ccc(NC(=O)c2cccnc2Cl)c(NC(=O)c2cccnc2Cl)c1`, the inhibition was 86.1% (active).

As for `CCN(CC)S(=O)(=O)c1ccc(NC(=O)c2cnc(C)cn2)cc1`, the inhibition is 11% (inactive).

For `Cc1ccc(CNC(=O)c2cccnc2Cl)cc1`, the inhibition is 2.18% (inactive).
